PubChem BioAssay (EPA / NIEHS)
Where “and” joins values, the source holds several entries; their conditions need not be identical. Identical values can stand only once. Records with an inconclusive call do not appear. Some structures have more than one record in an assay (separate samples or runs), and their calls can disagree. Calls of active or inactive are those of the source. Rule for the calls, unless noted: active = hit-call score of the fitted dose curve at least 0.9, where 1 is the maximum; inactive = score below 0.9.

Key:
[1] = CCTE_Mundy_HCI_Cortical_NOG_NeuronCount: CCTE's Neurite Outgrowth Assay in rat cortical cells for Neuron Count, Mundy Lab (AID 2284236; active = hit-call score of the fitted dose curve at least 0.9, where 1 is the maximum;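 note: neurons counted by imaging betaIII-tubulin and Hoechst stained cortical cells; cells exposed to compound for about 48 hours before fixation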)
Summary of the method: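 Read-out: neuron number by high-content imaging of betaIII-tubulin (Alexa Fluor-488) and Hoechst-labelled rat primary cortical cells.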

[2] = CCTE_Mundy_HCI_Cortical_NOG_BPCount: CCTE's Neurite Outgrowth Assay in rat cortical cells for Branch Point Count, Mundy Lab (AID 2284237)
Summary of the method: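 Measured 50.33 h after dosing, this morphology endpoint uses rat primary cortical cultures labelled for betaIII-tubulin. Branch points are quantified by high-content imaging, with DMSO as negative control and baseline.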

[3] = CCTE_Mundy_HCI_hNP1_Casp3_7: CCTE's Caspase-Glo 3/7 Assay in human neuroprogenitor cells for Apoptosis, Mundy Lab (AID 2284240)
Summary of the method: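 Neuroepithelial-lineage stem cells from WA09 embryonic cells were treated with chemicals after 40–44 h of culture. Twenty-four hours later, caspase-3/7 activation was detected luminescently after a 30 min room-temperature reagent step, with DMSO as baseline.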

[4] = CCTE_Mundy_HCI_hNP1_CellTiter: CCTE's Cell Titer-Glo 2 Assay in human neuroprogenitor cells for Viability, Mundy Lab (AID 2284241; active = hit-call score of the fitted dose curve at least 0.9, where 1 is the maximum)
Summary of the method: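 Measures ATP content in human neural progenitors derived from WA09 embryonic cells. Read-out at 26.5 hours after dosing, with DMSO serving as the negative control and baseline.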

[5] = CCTE_Mundy_HCI_Cortical_Synap_Neur_Matur_NeuronCount: CCTE's Synaptogenesis and Neurite Maturation Assay in rat cortical cells for Neuron Count, Mundy Lab (AID 2284242; active = hit-call score of the fitted dose curve at least 0.9, where 1 is the maximum;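 for AC50: neuron number from Hoechst nuclei and MAP2 staining by high-content imaging; hits reduce neuron count versus DMSO baseline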)
Summary of the method: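 Cortical cells from rat are plated, treated with AraC at DIV 5, and exposed to test chemicals with a media change at DIV 7. At DIV 12 they are fixed and immunostained (MAP2, synaptophysin), and imaged neuron counts are compared against DMSO controls.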

[6] = TAMU_HCS_1.5hr_SingleDonor1434_Cytotoxicity: Cytotoxicity Assessment using High-content Screening (HCS) Fluorescent Imaging for the Texas A&M University (TAMU) 1.5-hr Human Induced Pluripotent Stem Cell (iPSC)-derived Cardiotoxicity Assay (AID 2284234; active = hit-call score of the fitted dose curve at least 0.9, where 1 is the maximum)
Summary of the method: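 Nuclear counts from Hoechst 33342 imaging define cytotoxicity here, with EC10 (10% cell-count loss relative to DMSO) as point of departure. iPSC cardiomyocytes received 0.2-100 uM test chemical in 0.5% DMSO for 1.5 h at 37 C.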

[7] = TAMU_PeakParms_SingleDonor1434_QT: Texas A&M University (TAMU) 1.5-hr Human Induced Pluripotent Stem Cell (iPSC)-derived Cardiomyocytes Calcium (Ca+2) Flux Assay for Cardiotoxicity: QT (decay-rise ratio) (AID 2284235; active = hit-call score of the fitted dose curve at least 0.9, where 1 is the maximum)
Summary of the method: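 Decay/rise ratio of calcium-flux fluorescence scored after 90 min exposure (37C) of donor 1434 iPSC cardiomyocytes to 0.2–100 uM (0.5% DMSO). Beat-cessation and severe-notch points removed; POD is EC05, a 5% rise over DMSO.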

[8] = read-out: Collagen I, COL1A1 (gene 1277); experiment: BSK_MyoF_CollagenI: BioMAP Diversity Plus: MyoF Assay for Collagen I Biomarker Activity (AID 2284238); details: primary human lung fibroblasts
Summary of the method: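 Human lung fibroblasts were exposed to test chemical for 24 h, then Collagen I was quantified by ELISA. Activity was fitted in the increasing direction against DMSO as the negative control and baseline.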

[9] = read-out: Collagen III, COL3A1 (gene 1281); experiment: BSK_MyoF_CollagenIII: BioMAP Diversity Plus: MyoF Assay for Collagen III Biomarker Activity (AID 2284239); details: primary human lung fibroblasts
Summary of the method: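 Human lung fibroblasts were dosed with chemicals and, 24 hours later, collagen III was measured by ELISA. Activity was fitted in the positive direction against the DMSO negative-control baseline.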

[10] = read-out: Interleukin 17F (IL17F), IL17F (gene 112744); experiment: BSK_BT_xIL17F: BioMAP Diversity Plus: BT Assay for Interleukin 17F (IL17F) Biomarker Activity (AID 2284243); details: primary human B cells with PBMC
Summary of the method: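 B cell/PBMC co-culture (human primary), 24 h compound exposure; sIL-17F by Luminex xMAP; gain-of-signal fit vs DMSO baseline.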

[11] = read-out: Actin alpha 1 (ACTA1), ACTA1 (gene 58); experiment: BSK_MyoF_ACTA1: BioMAP Diversity Plus: MyoF Assay for Actin alpha 1 (ACTA1) Biomarker Activity (AID 2284244); details: primary human lung fibroblasts
Summary of the method: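 Cells were exposed to chemical for 24 h before a-SMA levels were quantified by ELISA in human lung fibroblasts. Increases were fitted against DMSO as negative control; parallel SRB staining (0.1% after 10% TCA fixation, 560 nm) assessed cytotoxicity.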

[12] = read-out: Interleukin 2 (IL2), IL2 (gene 3558); experiment: BSK_BT_xIL2: BioMAP Diversity Plus: BT Assay for Interleukin 2 (IL2) Biomarker Activity (AID 2284245); details: primary human B cells with PBMC
Summary of the method: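 The BT system combines human B cells with peripheral blood mononuclear cells. Twenty-four hours after chemical dosing, secreted IL-2 was measured with xMAP bead technology, and responses were analyzed as increases over DMSO controls.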

[13] = read-out: Basic fibroblast growth factor (bFGF), FGF2 (gene 2247); experiment: BSK_MyoF_bFGF: BioMAP Diversity Plus: MyoF Assay for Basic fibroblast growth factor (bFGF) Biomarker Activity (AID 2284246); details: primary human lung fibroblasts
Summary of the method: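 Chemicals are added to human lung fibroblast cultures and incubated 24 h. bFGF is then measured by ELISA, while parallel cultures receive SRB staining for total protein as a cytotoxicity check. Data are fitted upward against DMSO.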

[14] = read-out: Collagen IV, COL4A1 (gene 1282); experiment: BSK_MyoF_CollagenIV: BioMAP Diversity Plus: MyoF Assay for Collagen IV Biomarker Activity (AID 2284247); details: primary human lung fibroblasts
Summary of the method: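 Human lung fibroblast system, 24 h chemical exposure. Endpoint: Collagen IV by ELISA, upward fit vs DMSO.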

[15] = read-out: Monokine induced gamma interferon (MIG), CXCL9 (gene 4283); experiment: BSK_KF3CT_MIG: BioMAP Diversity Plus: KF3CT Assay for Monokine induced gamma interferon (MIG) Biomarker Activity (AID 2284248); details: primary human keratinocytes with fibroblasts
Summary of the method: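 Human keratinocyte plus foreskin fibroblast primary co-culture dosed with test chemical for 24 h; MIG level measured by ELISA and fitted in the positive direction against DMSO as baseline.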

[16] = read-out: Vascular cell adhesion molecule 1 (VCAM1), VCAM1 (gene 7412); experiment: BSK_BF4T_VCAM1: BioMAP Diversity Plus: BF4T Assay for Vascular cell adhesion molecule 1 (VCAM1) Biomarker Activity (AID 2284249); details: primary human bronchial epithelial cells with fibroblasts
Summary of the method: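 Cell-surface VCAM-1 quantified by ELISA after 24 h chemical exposure of human bronchial epithelial/dermal fibroblast co-cultures, with SRB staining in parallel wells for cytotoxicity; DMSO baseline, positive-direction fitting.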

[17] = read-out: Collagen I, COL1A1 (gene 1277); experiment: BSK_hDFCGF_CollagenI: BioMAP Diversity Plus: hDFCGF Assay for Collagen I Biomarker Activity (AID 2284250); details: primary human foreskin fibroblasts
Summary of the method: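 Collagen I ELISA, primary human foreskin fibroblasts, 24 h chemical exposure, DMSO = negative control/baseline, positive fitting direction.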

[18] = read-out: Interferon-inducible T-cell alpha chemoattractant (ITAC), CXCL11 (gene 6373); experiment: BSK_hDFCGF_ITAC: BioMAP Diversity Plus: hDFCGF Assay for Interferon-inducible T-cell alpha chemoattractant (ITAC) Biomarker Activity (AID 2284251); details: primary human foreskin fibroblasts
Summary of the method: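 Chemical dosing of primary human foreskin fibroblast cultures preceded ELISA measurement of I-TAC at 24 h. Response was analysed in the positive direction using DMSO as baseline, while parallel SRB staining measured cytotoxicity.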

[19] = read-out: Plasminogen activator inhibitor-1 (PAI1), SERPINE1 (gene 5054); experiment: BSK_KF3CT_PAI1: BioMAP Diversity Plus: KF3CT Assay for Plasminogen activator inhibitor-1 (PAI1) Biomarker Activity (AID 2284252); details: primary human keratinocytes with fibroblasts
Summary of the method: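 Cells (human keratinocytes co-cultured with foreskin fibroblasts) are exposed to test chemical for 24 h. PAI-1 is then measured by ELISA and analysed for signal gain against DMSO.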

[20] = read-out: Monocyte Chemoattractant Protein-1 (MCP1), CCL2 (gene 6347); experiment: BSK_IMphg_MCP1: BioMAP Diversity Plus: IMphg Assay for Monocyte Chemoattractant Protein-1 (MCP1) Biomarker Activity (AID 2284253); details: primary human endothelial cells with macrophages
Summary of the method: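 ELISA readout of MCP-1 at 24 hours in IMphg co-cultures of venular endothelial cells and macrophages, normalised to DMSO; parallel cultures stained with sulforhodamine B for overt cytotoxicity.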

Measured: AC50

[O-][Cl+]O
inactive: [1] | [2] | [3] | [4] | [5]

Clc1ccc(C(c2ccc(Cl)cc2)C(Cl)(Cl)Cl)cc1
active: [6] 50 µM
inactive: [7]

CN(C)[C@@H]1C(=O)C(C(N)=O)=C(O)[C@@]2(O)C(=O)C3=C(O)c4c(O)cccc4[C@@](C)(O)[C@H]3C[C@@H]12
inactive: [1] | [2] | [3] | [4]

COP(=S)(OC)SCN1C(=O)c2ccccc2C1=O
inactive: [1] | [2] | [3] | [4] | [5]

CC(C)COC(=O)c1ccccc1C(=O)OCC(C)C
active: [5] 80.3 µM
inactive: [1] | [2] | [3] | [4]

CCCCOC(=O)c1ccccc1C(=O)OCc1ccccc1
inactive: [1] | [2] | [3]
active: [5] 50.5 µM

ClC1=C(Cl)[C@]2(Cl)[C@H]3[C@H]([C@@H]4C=C[C@H]3C4)[C@@]1(Cl)C2(Cl)Cl
active: [6] 83 µM
inactive: [7]

CCNS(=O)(=O)C(F)(F)C(F)(F)C(F)(F)C(F)(F)C(F)(F)C(F)(F)C(F)(F)C(F)(F)F
active: [8] 50.6 µM and 44.6 µM | [9] 44.1 µM and 45 µM | [10] 21.4 µM and 37.4 µM | [11] 21.5 µM and 30 µM | [13] 46.5 µM and 50.8 µM | [14] 54.7 µM and 7.29 µM | [15] 46 µM | [16] 15.4 µM and 14.3 µM | [17] 46.9 µM and 38.3 µM | [18] 24.8 µM and 27.5 µM | [19] 39.7 µM and 39.3 µM | [20] 41.4 µM and 36.9 µM
inactive: [12] | [15]
